# An excerpt weighted towards active compounds, which were near 1.1% of everything screened.
# PTHR1 agonist: activates the human parathyroid hormone receptor PTHR1. Q03431. 0.075% of 410,000 active. Potency, µM (titrated, usually from 115 µM), inactives show at the highest dose activation, hits mostly activators. HEK293 GP2 PTHR1 cells, GloSensor cAMP luminescence, 1 h; note: potency is the fitted concentration of half-maximal effect; nearly all actives have a fitted effect of over 55% in size
# Target sequence (Q03431 whole entry, looked up): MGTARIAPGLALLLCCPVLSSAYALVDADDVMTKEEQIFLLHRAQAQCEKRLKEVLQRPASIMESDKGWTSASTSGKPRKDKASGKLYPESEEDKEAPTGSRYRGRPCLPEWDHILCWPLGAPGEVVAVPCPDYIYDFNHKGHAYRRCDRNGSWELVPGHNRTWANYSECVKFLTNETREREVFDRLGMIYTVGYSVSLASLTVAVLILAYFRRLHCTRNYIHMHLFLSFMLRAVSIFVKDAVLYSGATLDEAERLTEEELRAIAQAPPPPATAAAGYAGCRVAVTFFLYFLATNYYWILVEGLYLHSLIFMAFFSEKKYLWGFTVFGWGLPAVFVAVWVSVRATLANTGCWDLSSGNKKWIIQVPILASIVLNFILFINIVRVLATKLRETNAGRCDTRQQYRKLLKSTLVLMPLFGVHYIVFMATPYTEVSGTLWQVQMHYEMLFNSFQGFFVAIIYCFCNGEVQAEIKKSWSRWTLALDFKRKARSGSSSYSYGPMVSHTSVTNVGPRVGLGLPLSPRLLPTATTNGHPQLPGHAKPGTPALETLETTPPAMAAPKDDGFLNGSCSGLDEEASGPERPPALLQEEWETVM
#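 HEK-293-derived GP2 cells expressing PTHR1 and a GloSensor cAMP reporter, 3,000/well, plated overnight, given luciferin plus IBMX (each 0.5 mM as added) for 1 h at 37 °C, then compound for 1 h at 37 °C. Luminescence was read after 15 min at room temperature.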
# LDHA inh: LDHA (human) enzyme inhibition. purified LDHA, NADH/diaphorase-resazurin fluorescence; stronger effect = lower value. P00338. activity change, % (values are at about 110 or 230 µM). 0.15% of 480,000 active; in the data active = activity change below about -30%; inconclusive = mostly about -25% to -30%;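 note: plate controls were DMSO wells for no effect and wells without enzyme for full effect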
#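 Human LDH5 at 2 nM final in Tris HCl pH 7.4 with 0.06 mM NADH and 0.2 mM pyruvate, reacted 5 minutes at room temperature. Remaining NADH coupled via diaphorase/resazurin; resorufin fluorescence read at 0 and 20 minutes, normalized to enzyme-free and DMSO wells.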
# p53 reactivation: restores transcriptional activity of mutant p53; H1299 p53-A138V BP100-luciferase reporter, luminescence, 24 h; Potency, µM (series often up to 92.2 µM), inactives show top-dose activity change, positive = activation, hits mostly activators; 0.063% of 320,000 active; AID 504706; note: potency is the fitted concentration of half-maximal effect; % of control where 0% means no effect; nearly all actives have a fitted effect of over 45% in size
#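 p53-null H1299 cells stably carrying temperature-sensitive p53-A138V and a BP100-luciferase reporter were pinned with compounds (4-point, 1:5 series) and held 24 hrs at 37 deg C. Luminescence was read 10 min after detection reagent.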
# RGS4 inh: blocks human RGS4-accelerated GTP hydrolysis; Transcreener GDP fluorescence polarization, RGS4-accelerated GTP hydrolysis; Potency, µM (highest dose often 114 µM), for inactives: top-dose activity change, negative = inhibition, usual class: inhibitors; 0.039% of 390,000 active; note: potency is the fitted concentration of half-maximal effect; % is set by controls: 0 for no effect and ±100 for the full control effect; nearly all actives have a fitted effect of over 75% in size
#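 MLSMR compounds (23 nl, pin-transferred) preincubated 10 min at room temperature with a 500nM (2x) first reagent, then RGS4 at 900nM (2x) plus Transcreener GDP mix added; fluorescence polarization (620/688 nm) read before and after 90 min at 30 °C.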
# BRCA1 expr act: increases BRCA1 expression. MCF7-BRCA1-FFLuc reporter, luminescence, 48 h; response scale: scaled: vehicle 0%, 10 µM genistein 100%. Potency, µM (top dose mostly 46.1 µM), without a hit: top-dose activation, usual class: activators. 1.1% of 380,000 active. AID 624202; note: potency is the fitted concentration of half-maximal effect; nearly all actives have a fitted effect of over 80% in size
#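 Reporter cells (MCF7, BRCA1 promoter-firefly luciferase) received library compounds across a concentration series for 48 h. End-point luminescence was measured and concentration-effect curves derived after normalization.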
# * hit, by the source's call; i = inactive; ? = inconclusive; . = not tested or not shown; [ ] = dose if it differs, or a comment. Unless noted, calls come from the whole dose curve; as a rule, active = well fitted curve in the direction sought with a large enough effect; inconclusive = small, poorly fitted or top-dose-only effect, or another doubt; inactive = no such curve, though single readings can be large; an effect the other way counts as inactive or inconclusive.
SMILES,PTHR1 agonist,LDHA inh,p53 reactivation,RGS4 inh,BRCA1 expr act
Oc1ccc(Cl)cc1C=Nc1cc(C(F)(F)F)ccc1Oc1ccc(Cl)cc1,.,15.7,.,.,.
Cc1cc(C)n(Cc2ccc(C(=O)N/N=C/c3ccc(-c4ccc([N+](=O)[O-])cc4)o3)o2)n1,i,-65.3*,4.5%,?,-34.7%
O=C(NCc1ccco1)c1ccc(N2CCCC2=O)cc1,i,-1.4,30.2%,-3.5%,48.3%
Cc1ccc2nc(/C(C#N)=C/c3ccco3)[nH]c2c1,.,7.3,.,.,.
COc1ccc(OCCSc2nc(N)cc(N)n2)cc1,-23.1%[57.5 µM],0.4,17.9%,12.2%,11.2µM*
O=C1/C(=C/c2cnc(-c3ccccc3)nc2)CS(=O)(=O)c2ccccc21,.,4.4,.,.,.
Cc1ccc(Nc2nc(N)nc(CSc3ncccn3)n2)cc1,-0.4%,-0.4,?,13.4%,2.24µM*
COc1ccc(C2Nc3ccccc3C(=O)N2Cc2ccco2)cc1COc1ccc([N+](=O)[O-])cc1 (configuration not stated),-15.6%,-0.8,-8.3%,-25.1%,-12.6%
CC(=O)c1cccc(OCc2cc(C(=O)N(C)CCc3ccccn3)no2)c1,-23.0%,-7.8,2.3%,41.7%,16.5%
c1ccc(COc2ccc3cc[nH]c3c2)cc1,.,-16.8,.,.,.
O=C(Nc1ccccc1Cl)c1ccc2nccnc2c1,-43.0%,0.6,?,24.4%,5.01µM*
COC(=O)[C@@H]1CCCN1C(=O)CCc1nnc(CCC2CCCCC2)o1,-23.5%,-3.6,3.1%,16.5%,11.2µM*
COc1ccc(C2=NOC(C(=O)NC(C)(C)C)C2)cc1 (configuration not stated),-5.9%[57.5 µM],1.0,21.3%,-6.6%,12.4%
NC(N)=Nc1nc(C2COc3ccccc3O2)cs1 (configuration not stated),-29.3%,-2.5,?,16.8%,?
COc1ccccc1-c1ccc(Nc2cccc(C(F)(F)F)c2)nn1,i,-3.0,-10.6%,5.1%,-5.6%
Cn1nnnc1SCc1csc(Nc2ccccc2)n1,i,-4.0,?,-36.0%,12.6µM*
CC(C)(C)NC(=O)C(c1ccncc1)N(C(=O)Cn1nnc(-c2ccc(F)cc2)n1)c1ccc(F)cc1 (configuration not stated),-10.3%,-3.7,-2.6%,14.5%,1.6%
O=C(c1ccc(Cl)cc1)c1coc2ccc(O)cc12,-16.3%[57.5 µM],-3.1,?,-23.1%,3.98µM*
Cc1cc(NCCCN)nc(-c2ccccc2O)n1,14.5%[57.5 µM],4.7,14.1%,-34.0%,3.55µM*
O=c1[nH]nc(SCc2nc(-c3ccccc3Cl)no2)n2nc(-c3ccco3)cc12,.,0.9,.,.,.
Cc1ccccc1CNC(=O)CSc1cccs1,.,6.7,.,.,.
CN(C)C(=O)CCS(=O)(=O)Cc1coc(-c2ccc(F)cc2)n1,.,-34.1*,.,.,.
CCSc1nc2ccccc2n1CC(=O)OC,i,-2.9,-1.5%,14.5%,-0.1%
CCN(CC)C(=O)CSc1nc2ccccc2c(=O)n1Cc1ccco1,-16.4%,1.8,.,-5.7%,.
CCOC(=O)N1CCN(C(=O)CSCc2ccccc2)CC1,i,-5.0,?,6.8%,11.2µM*
SMILES,PTHR1 agonist,LDHA inh,p53 reactivation,RGS4 inh,BRCA1 expr act
CC1CCCCN1C(=O)COC(=O)c1n[nH]c2ccccc12 (configuration not stated),i,-7.9,?,1.8%,10µM*
Cc1ccc(-c2n[nH]c(Cc3ccccc3)n2)cc1,-42.8%,-1.5,?,-4.6%,5.62µM*
Cc1ccc(NC(=S)NC(=O)c2ccc(Br)o2)c(C)c1,-17.7%,-5.4,25.4%,0.0%,3.98µM*
CCNc1nc(-c2ccc(Cl)cc2)cs1,-29.2%[57.5 µM],0.5,?,-41.8%,2.82µM*
O=C(Nc1nc(-c2ccccn2)cs1)C1CC1,i,4.2,22.4µM*,1.4%,10.3%
c1ccc(COc2ccc(-c3csnn3)cc2)cc1,i,-3.5,13.3%,11.3%,5.62µM*
CC(C1CC2CCC1C2)N1CC(O)=C(c2nc3ccccc3[nH]2)C1=N (configuration not stated),-8.1%,-8.5,1.1%,-11.7%,0.0%
Cc1cnc(C(=O)Nc2ccccc2F)cn1,-8.4%[57.5 µM],-2.5,?,-11.6%,5.01µM*
Cc1cc(C)c2nc(N3CCN(C(=O)c4ccco4)CC3)sc2c1,-10.6%,-1.9,22.8%,-6.0%,12.6µM*
O=C(NC1CCCCCCC1)c1cc(F)c(F)cc1Cl,2.1%,-7.0,6.0%,-4.5%,1.78µM*
COc1cccc(NC(=O)Nc2ccc(Br)cn2)c1,-7.9%,-0.9,6.9%,9.9%,11.2µM*
CCNC(=S)N/N=C/c1cc(C)ccc1C,16.6%,-10.2,3.9%,4.7%,-2.6%
CC(=O)NCCN=C(C)c1sc2ccccc2c1O,-15.9%,-0.5,7.3%,?,12.6µM*
O=C(NCc1ccccn1)c1ccc(-c2ccccc2)cc1,-15.1%,-5.6,15.8%,-22.4%,12.6µM*
N#Cc1c(/N=C/c2c(F)cccc2Cl)sc2c1CCCC2,.,-0.2,.,.,.
O=C1CC2C(CCC23OCCO3)c2ccc3ccccc3c21 (configuration not stated),-14.2%,-11.5,.,13.0%,10µM*
Cc1nnc(SCc2cccc(CSc3nnc(C)s3)c2)s1,-2.6%[57.5 µM],-0.7,23.4%,23.1%,?
Cn1c(N)c(-c2csc(Nc3ccccc3)n2)c(=O)n(C)c1=O,.,9.2,.,.,.
Cc1cccc(-c2nc3n(CC(=O)N4CCC(C)CC4)c(C)cc(=O)n3n2)c1,.,6.7,.,.,.
CCOCc1nnc(NC(=O)C2CC(=O)N(CCc3c[nH]c4ccc(C)cc34)C2)s1 (configuration not stated),.,9.6,.,.,.
CCc1c(C(=O)c2[nH]c(C)c(C(C)=O)c2C)oc2ccc(F)cc12,.,5.3,.,.,.
CN(C)c1ccc(-c2nn3c(CN4CCCCC4)nnc3s2)cc1,.,0.4,.,.,.
CNc1cccc(Cl)c1Cl,.,1.6,.,.,.
Cc1cc(NC(C)c2ccccc2)n2ncc(-c3ccccc3)c2n1 (configuration not stated),-24.0%,-0.2,?,11.8%,6.31µM*
O=C(NCCc1ccc(F)cc1)Nc1ccc2c(c1)OCO2,i,0.1,1.8%,-15.5%[11.4 µM],12.6µM*
SMILES,PTHR1 agonist,LDHA inh,p53 reactivation,RGS4 inh,BRCA1 expr act
N/C(=N\OC(=O)c1ccccc1F)c1ccc([N+](=O)[O-])cc1,i,-4.2,?,?,2.82µM*
COc1ccc(COc2ccc3c(C)cc(=O)oc3c2)cc1,-20.5%,-2.8,.,-4.1%,2.51µM*
COC(=O)Cn1c(SCc2ccccc2)nc2ccccc21,-11.4%,0.7,24.2%,-21.4%[11.4 µM],7.94µM*
N#Cc1ccccc1NC(=O)c1ccc2c(Cl)c3c(nc2c1)CCCC3,i,-1.4,?,15.1%,6.31µM*
CCOc1ccc(N2C(=O)S/C(=C\c3cccn3C)C2=O)cc1,-21.3%,-1.7,15.9%,5.1%,76.4%
Nc1c(-c2ccc(Cl)cc2)nnn1-c1ccccc1,-9.8%[57.5 µM],-1.1,?,-29.3%,7.08µM*
C/C(=N\O)c1sc(-c2ccccc2)nc1C,-21.6%,-4.4,26.2%,7.5%,2.51µM*
